Assay [1] deals with Catechol O-methyltransferase (Homo sapiens) (UniProt P21964). As to the kind of experiment: Confirmatory Screen for Target Class Profiling of Small Molecule Inhibitors of Methyltransferases (AID 1745852; calls by dose curve; further: potency means the concentration at half of the fitted maximal effect; on activity change, negative = inhibition: on the % scale 0 is the no-effect control and ±100 the full control effect). The note with it: MTase-Glo luminescence, SAH detection, recombinant enzyme; measured here: COMT max response; stronger effect = lower value.
Sequence of Catechol O-methyltransferase (Homo sapiens) (P21964 whole entry, looked up): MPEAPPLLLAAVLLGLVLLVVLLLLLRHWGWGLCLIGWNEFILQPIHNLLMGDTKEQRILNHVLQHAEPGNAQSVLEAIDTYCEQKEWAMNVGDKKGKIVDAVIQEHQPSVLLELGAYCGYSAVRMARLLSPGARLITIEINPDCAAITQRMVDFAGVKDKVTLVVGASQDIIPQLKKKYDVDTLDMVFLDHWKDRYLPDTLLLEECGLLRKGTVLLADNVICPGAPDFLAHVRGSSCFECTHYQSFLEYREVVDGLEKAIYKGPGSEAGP
Assay [2] has as its target Guanidinoacetate N-methyltransferase (Homo sapiens) (UniProt Q14353). The assay is described as above. The note with it: MTase-Glo luminescence, SAH detection, recombinant enzyme; activity change, negative = inhibition: at 57.3 µM (top of the series).
The target of assay [3] is Nicotinamide N-methyltransferase (Homo sapiens) (UniProt P40261). The assay is described as above. The note with it: MTase-Glo luminescence, SAH detection, recombinant enzyme; measured here: NNMT max response; stronger effect = lower value.
Sequence of Nicotinamide N-methyltransferase (Homo sapiens) (P40261 whole entry, looked up): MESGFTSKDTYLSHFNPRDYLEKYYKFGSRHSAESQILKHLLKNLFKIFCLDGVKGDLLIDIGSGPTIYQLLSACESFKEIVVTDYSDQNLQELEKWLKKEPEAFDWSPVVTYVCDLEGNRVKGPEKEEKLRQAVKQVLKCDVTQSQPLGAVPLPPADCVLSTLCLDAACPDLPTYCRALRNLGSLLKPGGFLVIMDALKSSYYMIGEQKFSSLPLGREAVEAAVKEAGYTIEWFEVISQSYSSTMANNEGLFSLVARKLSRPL
For assay [4], the target named is Phenylethanolamine N-methyltransferase (Homo sapiens) (UniProt P11086). The assay is described as above. The note with it: MTase-Glo luminescence, SAH detection, recombinant enzyme; measured here: PNMT max response; stronger effect = lower value.
Sequence of Phenylethanolamine N-methyltransferase (Homo sapiens) (P11086 whole entry, looked up): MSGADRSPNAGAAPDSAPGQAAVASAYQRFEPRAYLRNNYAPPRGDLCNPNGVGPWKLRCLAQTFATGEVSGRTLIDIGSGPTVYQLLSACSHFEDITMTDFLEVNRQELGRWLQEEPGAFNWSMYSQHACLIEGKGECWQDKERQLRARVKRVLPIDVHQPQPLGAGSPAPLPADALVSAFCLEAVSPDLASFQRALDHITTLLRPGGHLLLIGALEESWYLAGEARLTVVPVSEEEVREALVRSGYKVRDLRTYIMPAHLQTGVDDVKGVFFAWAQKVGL
The target of assay [5] is Glutathione peroxidase 1 (Homo sapiens) (UniProt P07203). The experiment in a line: Primary qHTS Assay for Inhibitors of Recombinant Selenoprotein Glutathione Peroxidase 1 (GPX1) (AID 1845191). Further: nearly all actives have a fitted effect of over 65% in size. The note with it: recombinant GPX1, GR-coupled NADPH fluorescence, 15 min; series mostly up to 48.8 µM. A digest of the protocol:
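GR-coupled assay: compounds preincubated 30 min at room temperature with GPX1, then reaction started with CHP; final 10 nM GPX1, 1 mM GSH, 0.5 mM CHP, 0.5 mM NADPH, 100 nM GR, 0.01% BSA, pH 7.5 Tris buffer. NADPH fluorescence (340/450 nm) read at 0 and 15 min.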

The target in assay [6] is Phospholipid hydroperoxide glutathione peroxidase GPX4 (Homo sapiens) (UniProt P36969). As to the kind of experiment: Primary qHTS Assay for Inhibitors of Recombinant Selenoprotein Glutathione Peroxidase 4 (GPX4) (AID 1845192). Further: nearly all actives have a fitted effect of over 65% in size. On activity change, negative = inhibition: on the % scale 0 is the no-effect control and ±100 the full control effect. To be noted: recombinant GPX4, GR-coupled NADPH fluorescence, 15 min; series mostly up to 50 µM. A digest of the protocol:
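GR-coupled assay: recombinant GPX4 preincubated 30 min with compound at room temperature; final 200 nM GPX4, 1 mM GSH, 0.5 mM cumene hydroperoxide, 0.5 mM NADPH, 100 nM GR, 0.01% BSA, pH 7.5 Tris. NADPH fluorescence (340/450 nm) read at 0 and 15 min.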

The target in assay [7] is Metallo-beta-lactamase type 2 (Klebsiella pneumoniae) (UniProt C7C422). As to the kind of experiment: qHTS to identify inhibitors of the New Delhi Metallo-beta-lactamase (NDM): assay validation screen against the NCATS LOPAC Collection (AID 1794843).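 Further: nitrocefin turnover by NDM-1 measured as 485 nm absorbance at plateau; on the % scale 0 is the no-effect control and ±100 the full control effect.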 To be noted: NDM-1 enzyme, nitrocefin hydrolysis, absorbance 485 nm; series mostly up to 38.4 µM. In a few lines: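 Nitrocefin hydrolysis (50 uM substrate stock) by NDM-1, 2 nM final, was followed by 485 nm absorbance after compound preincubation; buffer was 50 mM HEPES pH 7.0, 1 uM ZnSO4, 0.01% Tween20.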
Sequence of Metallo-beta-lactamase type 2 (Klebsiella pneumoniae) (C7C422 whole entry, looked up): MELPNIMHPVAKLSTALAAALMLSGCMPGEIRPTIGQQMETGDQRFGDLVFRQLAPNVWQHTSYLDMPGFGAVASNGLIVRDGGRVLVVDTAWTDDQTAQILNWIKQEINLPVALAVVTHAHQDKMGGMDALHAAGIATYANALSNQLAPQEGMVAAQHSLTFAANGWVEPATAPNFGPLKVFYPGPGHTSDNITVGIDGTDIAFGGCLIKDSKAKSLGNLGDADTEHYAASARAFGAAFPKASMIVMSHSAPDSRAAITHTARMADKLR

Assay [8] has as its target Luciferin 4-monooxygenase (Photinus pyralis) (UniProt P08659). The experiment in a line: Primary firefly luciferase (FLuc) qHTS assay for identification of artifact compounds. (AID 1845220).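 Further: plate controls were DMSO vehicle for no effect and no enzyme for full effect; nearly all actives have a fitted effect of over 60% in size.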 To be noted: purified firefly luciferase, luminescence, 5 min; series mostly up to 54.1 µM. A digest of the protocol:
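Titrated compounds were incubated 15 min at RT, protected from light, with luciferin and ATP at 10 uM; reaction started with 10 nM FLuc, luminescence imaged at 5 min, and concentration-response fitted by Hill equation.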
For orientation: qHTS replaces the single test concentration by a dilution series.

Assay [9] can be described thus: Primary fluorescence-based thiol-reactive (MSTI) qHTS assay for identification of artifact compounds. (AID 1845221).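 Further: thiol-reactive compounds lower the probe fluorescence signal; nearly all actives have a fitted effect of over 65% in size.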 To be noted: MSTI thiol-reactivity probe, 1 h; series mostly up to 53.8 µM. A digest of the protocol:
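Compounds were incubated 1 h at room temperature in the dark with the MSTI probe (4 uM) in PBS pH 7.4, 2% DMSO. Signals were normalized between Acetyl-MSTI and MSTI.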

In assay [10] the test system is Nanoluciferase (engineered Oplophorus gracilirostris luciferase). The experiment in a line: Primary Nanoluciferase (NLuc) qHTS assay for identification of artifact compounds. (AID 1845222).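 Further: NLuc secreted into diluted conditioned medium of S16 cells; 0% = DMSO and -100% = no enzyme.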 To be noted: NLuc-conditioned medium, Nano-Glo luminescence, 5 min; series mostly up to 54.1 µM. A digest of the protocol:
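qHTS format, against NLuc in S16 cell-conditioned medium. Nano-Glo substrate 1:100 was added after 15 min at room temperature. Luminescence was taken after a further 5 min.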

Assay [11] is described as follows: Primary redox qHTS assay for identification of artifact compounds. (AID 1845223).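 Further: 0% = DMSO and 100% = reference compound.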 To be noted: Amplex Red/HRP redox cycling with DTT, fluorescence; series mostly up to 53.8 µM. In a few lines: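 Amplex Red (25 uM) and HRP (250 mU/mL) in HBSS, with compounds for 15 min, then 250 uM DTT for 30 min, room temperature, dark. Fluorescence 525/598 nm read; normalized to DMSO and 10 uM DA3003; Hill fit.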

Inconclusive results are not listed. Calls of active or inactive are those of the source. Unless noted, the call rests on the fitted dose curve; in most records, active means well fitted curve in the direction sought with a large enough effect; inconclusive means small, poorly fitted or top-dose-only effect, or another doubt; inactive means no such curve, though single readings can be large; an effect the other way counts as inactive or inconclusive.

Sequence of Glutathione peroxidase 1 (Homo sapiens) (P07203 whole entry, looked up): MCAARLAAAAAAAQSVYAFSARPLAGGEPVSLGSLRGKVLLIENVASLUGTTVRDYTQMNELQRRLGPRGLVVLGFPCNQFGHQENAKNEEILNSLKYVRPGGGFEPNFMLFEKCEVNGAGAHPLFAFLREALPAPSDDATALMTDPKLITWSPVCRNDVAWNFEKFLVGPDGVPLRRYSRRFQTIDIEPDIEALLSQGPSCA
Sequence of Phospholipid hydroperoxide glutathione peroxidase GPX4 (Homo sapiens) (P36969 whole entry, looked up): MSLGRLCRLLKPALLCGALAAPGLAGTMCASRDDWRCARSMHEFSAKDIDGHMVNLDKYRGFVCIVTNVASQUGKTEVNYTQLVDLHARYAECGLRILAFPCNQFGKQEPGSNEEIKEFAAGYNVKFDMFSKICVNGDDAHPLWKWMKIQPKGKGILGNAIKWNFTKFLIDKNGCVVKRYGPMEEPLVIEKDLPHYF

Turning to `N#CC(C#N)=Cc1ccc(O)c(O)c1`, the activity was 34.9% in [1], -6.68% in [3] and -1.74% in assay [4]. Further, in [2], the activity change, negative = inhibition stood at 1.06%. Also, the Potency entry in assay [5] and in assay [6] was “inactive” each time.
Consider `O=c1[nH]c2ccccc2n1CCCN1CCC(n2c(=O)[nH]c3cc(Cl)ccc32)CC1`, for which the outcome in [7] is “inactive”. The Potency result in [5] and in [6] was “inactive” throughout.
With `Cc1ncc(CNC(=O)N(CCCl)N=O)c(N)n1`, the outcome in assay [7] was “inactive”. Also, the Potency result in assay [5] and in assay [6] was “inactive” throughout.
As for `c1ccc(C2CC2)c(OCC2=NCCN2)c1`, the outcome in [7] is “inactive”. Besides, the Potency result in assay [5] and in assay [6] was “inactive” in each case.
On to `CC[C@@H](CO)NC(=O)[C@@H]1C=C2c3cccc4[nH]cc(c34)C[C@H]2N(C)C1`, for which, in assay [7], the outcome is “inactive”. The Potency result in [5] and in assay [6] was “inactive” each time.
In the case of `Cc1cccc(C)c1NC(=O)CN1CCCC1=O`, the outcome in [7] is “inactive”. The Potency entry in assay [5] and in assay [6] was “inactive” each time.
For the compound `NCC1(CC(=O)O)CCCCC1`, the outcome in assay [7] was “inactive”. For the same compound, the Potency result in [5] and in assay [6] was “inactive” in each case.
As for `Nc1ccncc1`, the activity in assay [1] is 0%; in assay [3], -30.8%; in [4], -0.809%. In assay [2], the Potency was 30.6 µM (active). Besides, the outcome in assay [7] was “inactive”. The Potency entry in [5] and in assay [6] was “inactive” each time.
As for `COc1ccc(C(CN(C)C)C2(O)CCCCC2)cc1` (stereo not drawn), the outcome in assay [7] was “inactive”. Further, the Potency result in assay [5] and in [6] was “inactive” each time.
In the case of `CNCC(O)c1ccc(O)cc1` (stereo not drawn), in assay [7], the outcome was “inactive”. Besides, the Potency entry in [5] and in [6] was “inactive” each time.
`Cc1cccc(C)c1NC1=NCCCS1`: the outcome in assay [7] was “inactive”. The Potency result in assay [5] and in assay [6] was “inactive” each time.
For the compound `CC[N+](CC)(CC)CC`, the activity in [1] was 2.75%; in assay [3] it was -4.15%; in assay [4] it was 4.2%. For the same compound, in [2], the activity change, negative = inhibition is 3.74%.
Regarding `O=c1[nH]c2ccccc2n1C1CCN(CCCC(c2ccc(F)cc2)c2ccc(F)cc2)CC1`, the outcome in [7], in assay [8], in assay [9], in [10] and in [11] was “inactive” each time. Also, the Potency result in assay [5] and in assay [6] was “inactive” in each case.
Turning to `COc1ccccc1N1CCNCC1`, the outcome in assay [7] is “inactive”. Further, the Potency entry in assay [5] and in [6] was “inactive” in each case.
With `CCC(C(N)=O)N1CCCC1=O` (stereo not drawn), the Potency result in assay [5] and in assay [6] was “inactive” each time.
As to `O=P1(NCCCl)OCCCN1CCCl` (stereo not drawn), the Potency result in [5] and in assay [6] was “inactive” in each case.
As to `O=C1NCN(c2ccccc2)C12CCN(CC1COc3ccccc3O1)CC2` (stereo not drawn), the outcome in [7] was “inactive”. The Potency entry in assay [5] and in [6] was “inactive” each time.
Consider `COc1ccc(C(=O)c2c(C)n(CCN3CCOCC3)c3ccccc23)cc1`, for which the Potency result in [5] and in assay [6] was “inactive” throughout.

For the origin of these results see PubChem BioAssay (NCATS).
